Measurements as given in PubChem BioAssay (Tox21).
Results filed as inconclusive are left out. Active and inactive are the calls of the source. Unless noted, calls come from the whole dose curve; as a rule, active = well fitted curve in the direction sought with a large enough effect in the repeat runs; inconclusive = weak or mixed curves; inactive = no such curve, though single readings can be large; an effect the other way counts as inactive or inconclusive.

Experiments:
[1] = qHTS assay to identify small molecule HDAC inhibitors (AID 1259364); note: top concentration of the series differs between compounds; nearly all actives have a fitted effect of over 45% in size
How it was run: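 Wild-type HCT-116 cells, plated overnight at 37 C, exposed to compounds 2 hr at 37 C; luminogenic HDAC-Glo substrate then added 30 min at room temperature. Luminescence reports relative endogenous class I/II HDAC activity.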

[2] = qHTS assay to identify small molecule HDAC inhibitors - cell viability counter screen (AID 1259365); note: series mostly up to about 92 µM; nearly all actives have a fitted effect of over 50% in size
How it was run: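 Wild-type HCT-116 cells, 1,500/well, cultured overnight, then compound-treated 2 h at 37 C. Viability measured as ATP luminescence with CellTiter-Glo after 30 min at room temperature.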

[3] = qHTS assay to identify small molecule agonists of the sonic hedgehog signaling (Shh) pathway - cell viability counter screen (AID 1259366); note: nearly all actives have a fitted effect of over 50% in size
How it was run: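 NIH/3T3-derived Gli1-Luc reporter cells, 2,000 per well, received compound after 4 h and were treated about 23 h at 37C. Viability measured in the same wells by CellTiter-Fluor fluorescence after 1 h.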

[4] = qHTS assay to identify small molecule antagonists of the sonic hedgehog signaling (Shh) pathway - cell viability counter screen (AID 1259367); note: nearly all actives have a fitted effect of over 55% in size
How it was run: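 Cells: 3T3 Gli1-Luc, 2,000/well, 4 hr pre-incubation. Compounds in DMSO, then conditioned medium. Incubation 24 hr, 37C, 5% CO2. CellTiter-Fluor at 23 hr, 1 hr, fluorescence.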

[5] = qHTS assay to identify small molecule agonists of the sonic hedgehog signaling (Shh) pathway (AID 1259368; calls by dose curve;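 note: NIH/3T3-derived 3T3Gli1-Luc cells carrying a stable Gli1-driven firefly luciferase reporter; series mostly up to about 92 µM; nearly all actives have a fitted effect of over 15% in size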)
How it was run: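 NIH/3T3-derived 3T3Gli1-Luc cells with stably integrated Gli1-driven firefly luciferase, 2,000 cells/well, compounds added after 4 hr. Incubated 24 hr at 37C, 5% CO2; luminescence read after 30 min with luciferase reagent at room temperature.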

[6] = qHTS assay to identify small molecule antagonists of the sonic hedgehog signaling (Shh) pathway (AID 1259369; calls by dose curve; note: nearly all actives have a fitted effect of over 45% in size)
How it was run: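 NIH/3T3-derived Gli1-Luc reporter cells plated 4 h, dosed with compound, then stimulated with conditioned medium for 24 h at 37 C. Firefly luciferase luminescence read after 30 min with detection reagent at room temperature.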

[7] = molecular target: Estrogen receptor beta (Homo sapiens) (UniProt Q92731); assay: qHTS assay to identify small molecule agonists of the estrogen receptor beta (ER-beta) signaling pathway (AID 1259377; active = well fitted activation curve with a large enough effect in the signal ratio in the repeat runs, not every such curve was filed as active; the % refers to the signal ratio)
How it was run: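 ER-beta-UAS-bla HEK293T cells in medium with 2% charcoal-stripped FBS were exposed to compounds for 16 h at 37C. Beta-lactamase reporter activity was read as fluorescence after 2 h with LiveBLAzer B/G FRET substrate at room temperature.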

[8] = qHTS assay to identify small molecule agonists of the estrogen receptor beta (ER-beta) signaling pathway - cell viability counter screen (AID 1259380); note: nearly all actives have a fitted effect of over 30% in size
How it was run: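 ER-beta-UAS-bla HEK293T cells in medium with 2% charcoal-stripped FBS, pre-incubated 6 hr, then treated 16 hr at 37C. Cytotoxicity read in the same wells by CellTiter-Glo luminescence after 30 min at room temperature.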

[9] = qHTS assay to identify small molecule antagonists of the estrogen receptor beta (ER-beta) signaling pathway - cell viability counter screen (AID 1259382);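 note: HEK293T cells carrying ER-beta-UAS-bla reporter stimulated with estradiol; series mostly up to about 92 µM; nearly all actives have a fitted effect of over 55% in size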
How it was run: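 ER-beta-UAS-bla HEK293T cells in 2% charcoal-stripped FBS medium, treated with compound plus 1 nM 17-beta-estradiol for 16 h at 37C. Viability read by CellTiter-Glo luminescence after 30 min at room temperature in the same wells.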

[10] = qHTS assay to identify small molecule agonists or antagonists of the thyroid stimulating hormone receptor (TSHR) signaling pathway - wild type cell line counter screen (AID 1259384; calls by dose curve)
How it was run: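 Counter screen in untransfected Hek293: compounds (15-point titration, triplicate) plus phosphodiesterase inhibitor Ro20-1724 added after 18 h plating; 30 min RT. Intracellular cAMP via competitive d2/cryptate immunoassay, 1 h incubation.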

[11] = molecular target: Thyrotropin receptor (Homo sapiens) (UniProt P16473); assay: qHTS assay to identify small molecule antagonists of the thyroid stimulating hormone receptor (TSHR) signaling pathway (AID 1259385; calls by dose curve; note: nearly all actives have a fitted effect of over 20% in size)
How it was run: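 Antagonist mode: compound-treated TSHR-expressing HEK293 cells were stimulated with 1.5 ng/mL TSH (final) in presence of Ro20-1724 for 30 min at RT. HTRF cAMP detection after 1 h; each compound tested at 15 concentrations, triplicate.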

[12] = qHTS assay to identify small molecule agonists of the estrogen receptor alpha (ER-alpha) signaling pathway in the presence of an antagonist - cell viability counter screen (AID 1259386);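 note: series mostly up to about 92 µM; cells exposed to compounds for 22 h at 37 °C before the viability read; nearly all actives have a fitted effect of over 30% in size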
How it was run: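 Cell viability in VM7Luc4E2 cells (endogenous full-length ER-alpha) measured by CellTiter-Fluor fluorescence in the same wells as the luciferase screen. Cells pre-cultured 5 days in charcoal-stripped serum, then treated 22 h with compounds at 15 concentrations plus 10.0nM ICI-182,780.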

[13] = molecular target: Progesterone receptor (Homo sapiens) (UniProt P06401); assay: qHTS assay to identify small molecule agonists of the progesterone receptor (PR) signaling pathway (AID 1346784; calls by dose curve; note: nearly all actives have a fitted effect of over 30% in size)
How it was run: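 PR-UAS-bla HEK 293T cells (beta-lactamase reporter under UAS) in 2% charcoal-stripped FBS, dosed with 23 nL compound after 6 hr, incubated 16hr at 37C. LiveBLAzer B/G FRET substrate added, fluorescence read after 2 hours.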

[14] = molecular target: Progesterone receptor (Homo sapiens) (UniProt P06401); assay: qHTS assay to identify small molecule antagonists of the progesterone receptor (PR) signaling pathway (AID 1346795; active = well fitted inhibition curve with a large enough effect in the signal ratio in the repeat runs, not every such curve was filed as active; the % refers to the signal ratio)
How it was run: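 PR-UAS-bla HEK293T cells with beta-lactamase reporter under UAS control, in 2% charcoal-stripped FBS, treated with compounds plus 1 nM promegestone (R5020, final) for 16 hr at 37C. Read-out: FRET beta-lactamase substrate fluorescence after 2 hr at room temperature.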

[15] = qHTS assay to identify small molecule antagonists of the progesterone receptor (PR) signaling pathway - cell viability counter screen (AID 1346798); note: series mostly up to about 92 µM; nearly all actives have a fitted effect of over 50% in size
How it was run: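 PR-UAS-bla HEK293T cells, 3,000/well in 2% charcoal-stripped FBS medium, dosed with compounds plus R5020 agonist and incubated 16 h at 37C. Viability then measured in the same wells by CellTiter-Glo luminescence after 30 min at RT.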

[16] = qHTS assay to identify small molecule agonists of the progesterone receptor (PR) signaling pathway - cell viability counter screen (AID 1346799; calls by dose curve; note: nearly all actives have a fitted effect of over 45% in size)
How it was run: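 Counter screen in the PR-UAS-bla HEK293T wells (2% charcoal-stripped FBS, 16 h compound exposure at 37 C) after the bla read. CellTiter-Glo added, 30 min at room temperature, luminescence read as cell viability.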

[17] = qHTS assay to identify small molecule agonists of the androgen receptor (AR) signaling pathway in the presence of an antagonist - cell viability counter screen (AID 1259379);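 note: MDA-kb2 human breast cancer cells carrying an MMTV luciferase reporter; series mostly up to about 92 µM; nearly all actives have a fitted effect of over 25% in size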
How it was run: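 MDA-kb2 cells (MMTV-luciferase, AR/GR), 3,000/well, 5 h attachment, then 3.0 µM nilutamide (final) and compounds at 15 concentrations. Viability by CellTiter-Fluor fluorescence after 16 h at 37 °C, 0% CO2, in the reporter wells.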

[18] = molecular target: Estrogen receptor (Homo sapiens) (UniProt P03372); assay: qHTS assay to identify small molecule agonists of the estrogen receptor alpha (ER-alpha) signaling pathway in the presence of an antagonist (AID 1259383; calls by dose curve; note: top concentration of the series differs between compounds; nearly all actives have a fitted effect of over 15% in size)
How it was run: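 VM7Luc4E2 cells express endogenous full-length ER-alpha with an ERE-luciferase reporter and were hormone-deprived for 5 days. Compounds at 15 concentrations were added with 10.0nM ICI-182,780 for 22hr at 37C. Luminescence was read with ONE-Glo.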

[19] = molecular target: Estrogen receptor beta (Homo sapiens) (UniProt Q92731); assay: qHTS assay to identify small molecule antagonists of the estrogen receptor beta (ER-beta) signaling pathway (AID 1259378; active = well fitted inhibition curve with a large enough effect in the signal ratio in the repeat runs, not every such curve was filed as active; the % refers to the signal ratio)
How it was run: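 Antagonist mode: compounds added to beta-lactamase reporter HEK293T ER-beta-UAS cells stimulated with E2 (1nM final), 16 hr at 37C. LiveBLAzer B/G FRET substrate, 2 hours room temperature, fluorescence read-out.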

[20] = qHTS assay to identify small molecule antagonists of the TGF-beta/Smad signaling pathway - cell viability counter screen (AID 1346824); note: nearly all actives have a fitted effect of over 50% in size
How it was run: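 Cytotoxicity counter-screen run in the same wells as the beta-lactamase Smad reporter read: CellTiter-Glo luminescence after 30 min at room temperature. HEK 293T SBE-bla cells had 5 hr compound exposure at 37 C with TGF-beta1 (0.25 ng/mL stock).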

Measured: Potency

Chain of Estrogen receptor beta (Homo sapiens) (Q92731 whole entry, looked up): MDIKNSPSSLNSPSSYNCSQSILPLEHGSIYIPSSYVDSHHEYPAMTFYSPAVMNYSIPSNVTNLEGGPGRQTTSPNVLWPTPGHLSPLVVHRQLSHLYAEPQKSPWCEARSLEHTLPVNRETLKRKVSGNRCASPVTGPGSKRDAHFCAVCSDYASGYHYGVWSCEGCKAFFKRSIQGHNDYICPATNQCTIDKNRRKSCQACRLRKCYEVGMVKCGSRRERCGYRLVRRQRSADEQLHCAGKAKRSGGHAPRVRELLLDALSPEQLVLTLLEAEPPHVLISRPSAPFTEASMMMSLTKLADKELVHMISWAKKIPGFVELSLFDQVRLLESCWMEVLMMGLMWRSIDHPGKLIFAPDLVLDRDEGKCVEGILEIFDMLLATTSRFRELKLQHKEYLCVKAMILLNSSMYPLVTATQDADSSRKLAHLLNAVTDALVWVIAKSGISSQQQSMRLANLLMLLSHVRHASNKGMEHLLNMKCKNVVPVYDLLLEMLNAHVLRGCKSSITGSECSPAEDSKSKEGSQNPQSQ
Chain of Estrogen receptor (Homo sapiens) (P03372 whole entry, looked up): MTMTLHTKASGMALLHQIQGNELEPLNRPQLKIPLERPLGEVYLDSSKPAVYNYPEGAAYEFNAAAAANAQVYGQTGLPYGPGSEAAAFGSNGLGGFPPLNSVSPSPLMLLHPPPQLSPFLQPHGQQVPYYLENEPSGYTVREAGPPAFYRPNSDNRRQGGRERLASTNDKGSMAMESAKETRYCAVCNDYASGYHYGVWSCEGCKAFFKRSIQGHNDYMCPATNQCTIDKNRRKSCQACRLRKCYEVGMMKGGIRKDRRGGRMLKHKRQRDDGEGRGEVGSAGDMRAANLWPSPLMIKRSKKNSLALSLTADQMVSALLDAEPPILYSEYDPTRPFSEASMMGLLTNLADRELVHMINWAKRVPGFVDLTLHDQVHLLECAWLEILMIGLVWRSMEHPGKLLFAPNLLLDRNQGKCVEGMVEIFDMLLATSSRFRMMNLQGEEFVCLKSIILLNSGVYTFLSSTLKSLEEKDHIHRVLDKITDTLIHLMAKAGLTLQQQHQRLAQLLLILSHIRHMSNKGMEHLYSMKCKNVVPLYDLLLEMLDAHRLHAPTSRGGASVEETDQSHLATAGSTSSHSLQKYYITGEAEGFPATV
Chain of Progesterone receptor (Homo sapiens) (P06401 whole entry, looked up): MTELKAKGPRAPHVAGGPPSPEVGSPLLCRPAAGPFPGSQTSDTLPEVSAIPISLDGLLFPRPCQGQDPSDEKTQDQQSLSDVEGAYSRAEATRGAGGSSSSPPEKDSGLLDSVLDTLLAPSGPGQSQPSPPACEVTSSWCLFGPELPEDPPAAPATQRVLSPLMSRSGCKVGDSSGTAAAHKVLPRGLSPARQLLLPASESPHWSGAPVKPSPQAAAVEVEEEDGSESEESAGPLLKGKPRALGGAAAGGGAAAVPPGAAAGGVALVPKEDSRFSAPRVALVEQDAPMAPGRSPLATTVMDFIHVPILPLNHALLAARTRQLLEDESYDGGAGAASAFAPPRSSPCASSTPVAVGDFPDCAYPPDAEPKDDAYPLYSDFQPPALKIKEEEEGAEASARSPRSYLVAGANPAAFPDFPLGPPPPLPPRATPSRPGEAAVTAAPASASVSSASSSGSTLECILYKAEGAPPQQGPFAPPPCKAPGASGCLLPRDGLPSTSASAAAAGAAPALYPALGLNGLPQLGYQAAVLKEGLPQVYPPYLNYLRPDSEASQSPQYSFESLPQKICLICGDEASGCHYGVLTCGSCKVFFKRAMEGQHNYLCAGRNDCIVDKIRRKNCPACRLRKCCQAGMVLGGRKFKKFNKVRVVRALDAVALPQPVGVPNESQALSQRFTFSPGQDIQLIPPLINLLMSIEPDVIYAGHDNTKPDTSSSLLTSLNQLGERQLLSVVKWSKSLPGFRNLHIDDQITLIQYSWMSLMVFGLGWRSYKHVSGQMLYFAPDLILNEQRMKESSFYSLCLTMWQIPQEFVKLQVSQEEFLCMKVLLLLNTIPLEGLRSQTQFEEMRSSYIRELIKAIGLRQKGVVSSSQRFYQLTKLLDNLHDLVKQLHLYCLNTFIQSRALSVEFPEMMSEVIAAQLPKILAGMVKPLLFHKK
Chain of Thyrotropin receptor (Homo sapiens) (P16473 whole entry, looked up): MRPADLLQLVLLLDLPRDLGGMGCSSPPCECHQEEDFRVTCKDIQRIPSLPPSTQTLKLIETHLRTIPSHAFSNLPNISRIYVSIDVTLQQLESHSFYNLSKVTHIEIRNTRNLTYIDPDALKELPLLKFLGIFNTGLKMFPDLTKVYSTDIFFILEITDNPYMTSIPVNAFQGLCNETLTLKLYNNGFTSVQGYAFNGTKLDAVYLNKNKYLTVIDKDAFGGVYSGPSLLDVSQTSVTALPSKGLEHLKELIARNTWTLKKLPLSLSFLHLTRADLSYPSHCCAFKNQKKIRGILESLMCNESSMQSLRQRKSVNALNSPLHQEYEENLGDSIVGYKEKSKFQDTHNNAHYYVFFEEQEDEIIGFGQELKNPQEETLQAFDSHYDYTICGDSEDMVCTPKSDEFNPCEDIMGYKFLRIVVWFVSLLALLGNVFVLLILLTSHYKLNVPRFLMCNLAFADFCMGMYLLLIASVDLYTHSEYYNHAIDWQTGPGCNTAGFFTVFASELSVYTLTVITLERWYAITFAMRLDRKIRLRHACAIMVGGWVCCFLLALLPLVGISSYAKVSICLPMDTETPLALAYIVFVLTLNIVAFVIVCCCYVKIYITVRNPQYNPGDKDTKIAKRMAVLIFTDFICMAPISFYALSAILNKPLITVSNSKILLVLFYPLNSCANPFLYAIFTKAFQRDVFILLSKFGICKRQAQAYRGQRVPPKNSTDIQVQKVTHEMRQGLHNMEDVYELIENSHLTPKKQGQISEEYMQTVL

CC(C)=CC(C)(C)C
inactive: [1] | [2] | [3] | [4] | [5] | [6] | [7] | [8] | [9] | [10] | [11] | [12] | [13] | [14] | [15] | [16]

O=C(O)CCNC(=O)c1ccccc1
inactive: [1] | [2] | [3] | [4] | [5] | [6] | [17] | [8] | [9] | [18] | [10] | [11] | [13] | [14] | [15] | [16]

C[C@H](CCC(=O)O)[C@H]1CC[C@H]2[C@@H]3[C@H](O)C[C@@H]4C[C@H](O)CC[C@]4(C)[C@H]3C[C@H](O)[C@]12C
inactive: [1] | [2] | [3] | [4] | [5] | [6] | [17] | [8] | [9] | [18] | [11] | [13] | [14] | [15] | [16]

C=CCOc1c(Br)cc(Br)cc1Br
inactive: [1] | [2] | [3] | [4] | [5] | [6] | [7] | [19] | [8] | [18] | [10] | [12] | [13] | [15] | [16] | [20]

CCS(=O)(=O)CCn1c([N+](=O)[O-])cnc1C
inactive: [1] | [2] | [3] | [4] | [5] | [6] | [17] | [8] | [9] | [18] | [10] | [11] | [12] | [14] | [16]

CCCCCCCCCCC
inactive: [1] | [2] | [3] | [4] | [5] | [6] | [7] | [19] | [9] | [18] | [10] | [11] | [12] | [13] | [14] | [20]

CC(=O)N(CC(O)CO)c1c(I)c(C(=O)NCC(O)CO)c(I)c(C(=O)NCC(O)CO)c1I (stereo unspecified)
inactive: [1] | [2] | [3] | [4] | [5] | [6] | [17] | [8] | [9] | [18] | [12] | [13] | [14] | [15] | [16] | [20]

C=C(C)[C@@H]1CC[C@@H](C)C[C@@H]1O
inactive: [1] | [2] | [3] | [4] | [5] | [6] | [17] | [8] | [9] | [10] | [11] | [12] | [14] | [15] | [16] | [20]

O=C(Oc1ccccc1C(=O)O)c1ccccc1O
inactive: [1] | [2] | [3] | [4] | [5] | [6] | [17] | [8] | [18] | [11] | [12] | [13] | [14] | [15] | [16] | [20]

OCCCCCCCl
inactive: [1] | [2] | [3] | [4] | [5] | [7] | [19] | [17] | [8] | [9] | [18] | [10] | [11] | [12] | [13] | [14] | [15] | [16] | [20]

CC(C)COC(=O)CCCCC(=O)OCC(C)C
inactive: [1] | [2] | [3] | [4] | [5] | [6] | [17] | [8] | [9] | [10] | [11] | [12] | [13] | [14] | [15] | [16] | [20]

C=C(C)C(=O)OCCCCCCOC(=O)C(=C)C
inactive: [1] | [2] | [3] | [4] | [5] | [6] | [8] | [9] | [10] | [11] | [12] | [13] | [14] | [16] | [20]

OC(CCN1CCCCC1)(c1ccccc1)c1ccccc1
inactive: [1] | [2] | [3] | [4] | [5] | [6] | [17] | [8] | [9] | [18] | [14] | [15] | [16] | [20]

CN[C@@H]1[C@@H](O)[C@@H](O[C@@H]2[C@H](O)[C@H](O[C@H]3OC(CN)=CC[C@H]3N)[C@@H](N)C[C@H]2N)OCC1(C)O (stereo partly specified)
inactive: [1] | [2] | [3] | [4] | [5] | [6] | [17] | [9] | [11] | [12] | [13] | [14] | [15] | [16]
